Pol beta inh: blocks human DNA polymerase beta activity | P06746 | Pol beta primer extension/strand displacement, fluorescence kinetic | Potency, µM (doses to about 114 µM), for the others: top-dose activity change, negative = inhibition, most hits filed as inhibitors | 1.3% of 340,000 active; note: % is set by controls: 0 for no effect and ±100 for the full control effect
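Values derive from four-parameter Hill fits of normalized kinetic data: reads at 0 and 10 min following addition of 50 nM substrate to 10 nM Pol beta preincubated 15 min with compound.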
POLK inh: blocks human DNA polymerase kappa activity; purified Pol kappa, fluorescent DNA synthesis assay, 10 min; Potency, µM (doses to about 107 µM), for inactives: at the top dose activity, negative = inhibition, usual class: inhibitors; Q9UBT6; 0.53% of 400,000 active; note: % is set by controls: 0 for no effect and ±100 for the full control effect
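Activity was followed as the change in fluorescence between reads at 0 and 10 min after starting the reaction with 50 nM substrate. Beforehand, 10 nM polymerase had been preincubated with compound for 15 min at room temperature.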
Pol eta inh: DNA polymerase eta (human) inhibition; recombinant Pol eta, fluorescent DNA replication assay; Q9Y253; Potency, µM (highest dose often 114 µM), without a hit: at the top dose activity change, negative = inhibition, usual class: inhibitors; 1.2% of 390,000 active; AID 588591; note: % is set by controls: 0 for no effect and ±100 for the full control effect
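Fluorescent replication assay: 50 nM final substrate added after a 15 min room-temperature compound preincubation with 10 nM enzyme. Signal taken at 0 min and again at 10 min.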
Pol iota inh: blocks human DNA polymerase iota activity. Q9UNA4. Pol iota fluorescent replication assay, 10 min. Potency, µM (highest dose often 115 µM), inactives show top-dose activity, negative = inhibition, most hits filed as inhibitors. 1% of 390,000 active. AID 588590
Target sequence (Q9UNA4 whole entry, looked up): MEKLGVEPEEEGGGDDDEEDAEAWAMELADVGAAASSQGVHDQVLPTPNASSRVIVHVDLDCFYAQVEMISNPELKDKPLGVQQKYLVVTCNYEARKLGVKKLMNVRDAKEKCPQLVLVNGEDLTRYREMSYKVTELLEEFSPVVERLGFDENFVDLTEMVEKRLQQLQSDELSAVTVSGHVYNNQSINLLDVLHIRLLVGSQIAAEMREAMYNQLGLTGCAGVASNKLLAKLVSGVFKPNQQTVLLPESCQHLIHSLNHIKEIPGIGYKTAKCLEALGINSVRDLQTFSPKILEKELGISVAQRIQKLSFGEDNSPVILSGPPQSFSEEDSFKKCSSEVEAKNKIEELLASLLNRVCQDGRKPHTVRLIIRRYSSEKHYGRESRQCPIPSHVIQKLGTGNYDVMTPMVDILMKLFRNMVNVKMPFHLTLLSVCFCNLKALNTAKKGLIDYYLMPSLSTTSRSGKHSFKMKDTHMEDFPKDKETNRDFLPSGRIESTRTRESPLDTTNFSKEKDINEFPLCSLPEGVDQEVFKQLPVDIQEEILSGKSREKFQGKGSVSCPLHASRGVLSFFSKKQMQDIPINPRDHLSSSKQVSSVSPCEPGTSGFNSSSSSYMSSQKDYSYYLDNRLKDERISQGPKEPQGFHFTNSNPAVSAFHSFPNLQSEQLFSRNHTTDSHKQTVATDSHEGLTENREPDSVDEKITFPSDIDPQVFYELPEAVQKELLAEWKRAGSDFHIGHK
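Pol iota at 10 nM preincubated 15 min with compounds at room temperature; reaction started with fluorescent substrate, 50 nM final. Fluorescence read kinetically at 0 and 10 min; buffer-only wells as negative control.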
APE1 inh: inhibitors of human APE1 endonuclease. 0.35% of 350,000 active. recombinant APE1, TAMRA/BHQ-2 abasic DNA cleavage fluorescence. Potency, µM (titrated, usually from 65.8 µM), without a hit: top-dose activity change, negative = inhibition, usual class: inhibitors. P27695;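 note: plate controls were vehicle for no effect and reference inhibitor for full effect; nearly all actives have a fitted effect of over 55% in size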
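Endonuclease cleavage of a quenched abasic-site DNA duplex (50 nM) by APE1 (0.75 nM) was tracked by TAMRA dequenching. Compounds were preincubated with enzyme 15 min at room temperature; data normalized to buffer-only and DMSO wells plus NSC13755 control.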
GLS inh: glutaminase GLS (human) inhibition | Potency, µM (doses to about 45.5 µM), inactives show top-dose activity change, negative = inhibition, actives largely listed as inhibitors | 0.21% of 410,000 active | GLS enzymatic activity, qHTS titration; note: % is set by controls: 0 for no effect and ±100 for the full control effect
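Enzyme dispensed in phosphate buffer (45 mM, pH 8.2, 0.02% Tween-20), compounds pinned in, then 1 mM L-glutamine solution and the glutamate oxidase–HRP–Amplex Red mix added; fluorescence read immediately and again after 30 min at room temperature.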
* = called active by the depositor; u = inconclusive; x = no result shown; [ ] = remark or other dose. Rows were chosen to be rich in hits. Some 2.4% of all compounds tested hit in one or more screens of this group. Calls come from the whole dose curve; as a rule, active = well fitted curve in the direction sought with a large enough effect; inconclusive = small, poorly fitted or top-dose-only effect, or another doubt; inactive = no such curve, though single readings can be large; an effect the other way counts as inactive or inconclusive. Potency is the fitted concentration of half-maximal effect.

SMILES | Pol beta inh | POLK inh | Pol eta inh | Pol iota inh | APE1 inh | GLS inh
Cc1ccc(NC(=O)CN2C(=O)N/C(=C/c3ccc(C)s3)C2=O)cc1 | 43.8% | -0.1% | -24.1% | 31.8% | 16.1% | 0.5%
COc1cccc(/C=N/n2c(-c3n[nH]c4c3CCC4)n[nH]c2=S)c1O | -18.4% | -13.1% | -15.2% | -8.8% | -2.4% | -1.4%
C(=C\c1ccccc1)/C=N/Nc1ccc2nncn2n1 | -1.4% | 7.9% | -19.9% | 23.6% | 12.0% | 2.0%
Cc1ccc(S(=O)(=O)c2c(N)n(CCCN(C)C)c3nc4ccccc4nc23)cc1 | 0.4% | -6.9% | -14.2% | -2.9% | 3.0% | 5.0%
COC(=O)c1ccc(-c2ccc(/C=N/N3C(=O)C4C5C=CC(CC5)C4C3=O)o2)cc1 (stereo unspecified) | u | -11.2% | -2.9% | 55.9% | -0.6% | 1.6%
Cc1ccccc1NC(=O)Cc1nc(COC(=O)c2ccc(NC(N)=O)cc2)cs1 | x | -10.3% | u | 35.8% | 31.3% | -2.4%
O=Cc1coc2c(ccc3ccccc32)c1=O | 79.4µM* | x | x | x | -5.7% | x
COc1ccccc1-c1nnc2sc(COc3ccc(Cl)cc3Cl)nn12 | 56.2µM* | -24.7% | -10.0% | -15.2% | 0.5% | -9.0%
O=C(NCN1CCN(c2ccccc2F)CC1)c1cccnc1 | 89.0% | -0.6% | -18.6% | 9.2%[58.9 µM] | -2.8% | 1.5%
Cc1ccc(NC(=O)c2cnc3sc(N4CCOCC4)nn3c2=O)cc1N(C)C | 41.0% | 11.2% | -5.5% | 10.3% | x | 24.7%
COc1ccccc1N(CC(=O)NC1CC2CCC1C2)S(=O)(=O)c1ccc(C)cc1 (stereo unspecified) | 37.0% | -15.7% | u | 7.2% | -8.8% | 5.7%
Cc1ccccc1-c1nc2c(s1)CCc1onc(-c3cccc([N+](=O)[O-])c3)c1-2 | x | -3.3% | -6.7% | -5.6% | 5.8% | -1.4%
CC(C)(C)c1nnc(NC(=O)CCS(=O)(=O)c2ccccc2)s1 | -8.9% | -1.1% | -17.5% | 115.5% | 29.6% | 2.5%
COCc1c(C(=O)N2CCc3ccccc32)oc2ccccc12 | -11.4% | u | -98.1% | 79.4µM* | 15.3% | 9.5%
CCCCCc1c2c(cc(O)c1C(=O)O)OC(=O)c1c(cc(OC)cc1C(=O)CCCC)O2 | 50.1µM* | u | 79.4µM* | u | -1.3% | 27.7%
Cc1nn(Cc2ccc(C(=O)Nc3ccc(C(=O)OC(C)C)cc3)o2)c(C)c1Cl | 44.7µM* | -20.8% | -12.6% | u | -6.2% | 4.9%
CCOC(=O)COc1c(Br)cc(C2NC(=O)NC(C)=C2C(C)=O)cc1OC (stereo unspecified) | u | u | 22.4µM* | u | 25.7% | -6.4%
CC(C)CNC(=O)CCCc1c[nH]c2ccccc12 | 51.7% | -4.3% | -11.3% | 10.6% | -1.0% | 51.1%
CCc1ccc(C(=O)Cn2ncc(Cl)c(Cl)c2=O)cc1 | 50.1µM* | -17.2% | u | u | u | 1.3%
CCN(CC)c1ccc(/C=C/c2ccc3ccccc3n2)cc1 | x | 39.8µM* | x | u | x | x
O=C(Nc1ccc(C(=O)O)cc1)/C(=C\c1ccco1)NC(=O)c1ccc(Br)o1 | u | 79.4µM* | 50.1µM* | u | -11.9% | 39.9%
COc1cc(/C=N/NC(=O)C(Cc2c[nH]c3ccccc23)NC(=O)OCC(C)C)cc([N+](=O)[O-])c1O (stereo unspecified) | u | -3.1% | u | 110.2% | 4.3% | 6.7%
Cc1ccc(/C=C2/SC(=O)NC2=S)o1 | 20µM* | 17.8µM* | 8.91µM* | 7.08µM* | 12.6µM* | 0.0%
NC(=O)[C@@H]1CCCNc2c(I)cc([N+](=O)[O-])cc2C(=O)N[C@@H](CO)C(=O)N[C@@H](Cc2ccc(O)cc2)C(=O)N1 | -12.3% | 12.5% | -2.8% | -5.5% | u | -2.3%
CCNc1ccc(Br)cc(C(=O)/C=C/c2ccc(Cl)cc2Cl)c1=O | 12.6µM* | u | 14.1µM* | 8.91µM* | 0.8% | 15.2%
SMILES | Pol beta inh | POLK inh | Pol eta inh | Pol iota inh | APE1 inh | GLS inh
CN(C1CCCCC1)S(=O)(=O)c1ccc(=S)[nH]c1 | x | -9.0% | -11.7% | 15.2% | 3.8% | -8.2%
Cc1ccc(NS(=O)(=O)c2cc([N+](=O)[O-])ccc2NNC(=S)Nc2cccc(Cl)c2)c(C)c1 | u | -31.1% | 39.8µM* | -7.9% | 22.6% | 48.3%
O=C(OCc1cc(=O)n2nc(-c3cccs3)sc2n1)c1ccccc1Br | 20µM* | -25.4% | 79.4µM* | u | x | -9.4%
O=C(/C=C/c1ccc(O)c(O)c1)c1ccccc1O | 0.2% | -13.7% | u | u | -9.4% | 5.62µM*
Cc1ccc(S(=O)(=O)c2ccc([N+](=O)[O-])o2)cc1 | x | -12.1% | 9.3% | 17.8µM* | x | 4.0%
CCN(CC)c1ccc(N=C2C=CC(=O)C=C2NC(C)=O)cc1 | x | u | -5.4% | 44.7µM* | x | 11.2µM*
Cn1ccc(C(=O)Nc2sc3c(c2C#N)CCC3)n1 | -26.4% | -29.7% | 79.4µM* | u | 31.8% | 25.8%
Cc1ccc(NC(=O)Cn2nc(-c3ccc(Cl)cc3)c3ccccc3c2=O)cc1 | 8.3% | -18.8% | x | u | x | 0.2%
CC1=NN(c2cc(Cl)c(S(=O)(=O)O)cc2Cl)C(=O)C1 | x | u | 22.4µM* | u | x | 41.6%
COc1ccc(C=O)cc1CSc1ccccn1 | -3.7% | -0.8% | -16.5% | 180.4% | -1.9% | -1.1%
CC(C)(C)OC(=O)COc1cc(OCC(=O)OC(C)(C)C)c2c(=O)cc(-c3ccccc3)oc2c1 | u | -1.4% | -10.8% | -3.0% | -1.8% | 1.4%
COc1ccc(-n2cc(-c3ccc4c(c3)OCO4)n(CC(=O)Nc3cc(Cl)ccc3C)c2=O)cc1 | -13.0% | 5.1% | -11.6% | 26.9% | x | 2.9%
CCOC(=O)c1[nH]c2ccc(OC)cc2c1NC(C)=O | 5.6% | -0.3% | -3.5% | 2.2% | 6.0% | 23.6%
COC(=O)/C(C(C)=O)=C(\C=C\N(C)C)N(C)C | 17.4% | -3.1% | -8.3% | 23.6% | 2.1% | -4.3%
Cc1cccc(N2CC(C(=O)Nc3nnc(SCc4ccccn4)s3)CC2=O)c1 (stereo unspecified) | u | u | 39.8µM* | u | -12.3% | -7.1%
Cc1ccc(C)c(NC(=O)Cn2c(=O)n(CCC(=O)NCc3ccc4c(c3)OCO4)c(=O)c3ccccc32)c1 | 0.6% | 10.8% | -10.0% | 22.2% | x | 8.1%
COc1ccc(NC(=O)Cn2nnc(C(=O)NCCc3ccccc3)c2N)c(OC)c1 | -25.1% | -7.7% | 35.5µM* | u | -18.7% | 1.2%
CCOC(=O)c1ccccc1NC(=O)COC(=O)CSCC(=O)Nc1cc(C)on1 | x | -3.6% | -0.2% | 38.1% | 48.9% | 14.9%
COc1cc(C2OCC3C(c4ccc(OC5OC(CO)C(O)C(O)C5O)c(OC)c4)OCC23)ccc1O (stereo unspecified) | u | u | u | 70.8µM* | 5.0% | 41.7%
CCCc1ccc(OCc2nc(-c3ccc(NC(=O)c4ccco4)cc3)no2)cc1 | 35.5µM* | -3.5% | -9.8% | u | -0.6% | -1.2%

Source: PubChem BioAssay (National Center for Advancing Translational Sciences (NCATS))
